Tgondii IFNg: blocks Toxoplasma gondii growth in the presence of IFN-gamma. 69,000 compounds, 3.8% hits. activity change, negative = inhibition, % (no concentration beside the values). Toxoplasma gondii growth in IFN-gamma-treated host cells; hits give low values. AID 1259416; in the data active means activity change below about -70%, passing the limit was not always enough;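 further: host cells are HeLa cells infected with Toxoplasma gondii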
* marks the source's active call; other numbers are inactive results; i = inactive; ! = not active in a repeat. The full list was thinned out, with hits kept by preference.

SMILES	Tgondii IFNg
COc1cc(C2N3CCCN2CC3)ccc1OCc1ccccc1 (stereo unspecified)	162
COc1ccc(OC)c(C2CCN(CCC(=O)Nc3nccs3)C2)c1 (stereo unspecified)	-66
Cc1ccsc1CN(C/C=C/c1ccco1)Cc1ccccn1	90
COc1cc2c(cc1OC)C(c1ccnn1C)=NCC2	-8
CC(C)(C)C(=O)N1CCN(c2cccc(Cl)c2)CC1	-44
CCOCC(=O)N1CCC2(CCC(=O)N2CCN2CCCC2)CC1	-89*
O=C(C[C@H]1CC[C@H]2[C@@H](COC[C@H](O)CN2S(=O)(=O)c2cccc(Cl)c2)O1)N1CCOCC1	8
CO[C@@H]1CN(C)C(=O)c2cc(NC(=O)Nc3c(C)noc3C)ccc2OC[C@H](C)NC[C@@H]1C	-76*
CC1=C(C(=O)NCCN2CCC(Cc3ccccc3)CC2)C2(CCCCC2)OC1=O	-84*
FC(F)(F)c1cccc(N2CCN(c3nc(-c4ccc(Cl)cc4)nc4ccccc34)CC2)c1	-22
CCOc1ccc(-c2nc(CN(C)S(=O)(=O)c3ccc(C)c(C)c3)c(C)o2)cc1	-102*
CCc1nc(C)sc1CNC(=O)c1c(O)cccc1O	4
O=C(Cc1cccnc1)N1[C@@H](CO)[C@H](c2ccccc2)[C@@H]1CNCC1CCC1	-46
COc1ccc(OCC(=O)N2CCC3(CC2)Nc2ccc(C)c(C)c2-n2cccc23)cc1	28
CCc1nccn1CCC(=O)Nc1cc2c(C)cc(=O)oc2cc1C	-4
CC(c1cccc(-c2ccc[nH]c2=O)c1)N1CCCC1 (stereo unspecified)	3
O=C(OCCOCCO)c1ccccc1Nc1cccc(C(F)(F)F)c1	39
CCOC(=O)c1cnc(-c2cccs2)nc1Sc1ccc(Cl)cc1	-43
Cc1ccc(-c2nc(CCNC(=O)C(=O)Nc3c(C)cccc3C)cs2)cc1	-50
c1coc(CN2CCOCC3(CC(CN4CCCC4)CO3)C2)c1 (stereo unspecified)	-2
NC(=S)NN=C1Cc2ccccc2C1	68
Cc1oc(-c2ccccc2NS(C)(=O)=O)nc1CN(C)Cc1ccc(OC(F)F)cc1	8
O=C(c1ccoc1)N1CCCC2(CCN(c3cncnc3)C2=O)C1 (stereo unspecified)	1
Cc1cc(CC(C)NC(=O)C(=O)c2ccco2)n[nH]1 (stereo unspecified)	3
O=C(O)c1ccc(C(=O)O)c(OC(F)(F)F)c1	12
SMILES	Tgondii IFNg
COc1ccc(-c2nc3c(s2)CN(S(=O)(=O)c2cccs2)CC3)cc1	-94*
Cc1cccc(C2c3[nH]c4ccccc4c3CCN2C(=O)c2ccccc2)c1 (stereo unspecified)	135
C[C@H](CO)N1C[C@H](C)[C@@H](CN(C)CC2CCCCC2)OCc2cnnn2CCCC1=O	91
CCOc1ccc2c(c1)C(c1ccc(F)cc1)=NNC(c1ccc(Cl)cc1)=N2	-34
S=C1N(CN2CCCCC2)CCN1CN1CCCCC1	18
OC[C@H]1O[C@@H](n2cnc3c(NC4CCCC4)ncnc32)[C@H](O)[C@@H]1O	-2
N#Cc1ccc(-c2ccc3c(c2)[C@H]2[C@H](CCN2C(=O)C2CCCCC2)[C@H](CO)N3)cc1	-31
Cc1c(Cl)cccc1S(=O)(=O)N1CCc2nc(-c3ccccc3)sc2C1	-83*
CC(C)CN1CC2CN(C(=O)NCc3ccccc3)CC(C1)O2	86
O=C(COc1ccc(Cl)cc1)ON=C1C2CC3CC(C2)CC1C3	-19
C[C@H](CO)N1C[C@H](C)[C@@H](CN(C)C(=O)Cc2cccnc2)Oc2cc(C#Cc3ccccc3F)ccc2S1(=O)=O	-108*
COc1ccc2c(c1)NC1(CCN(S(=O)(=O)c3cc(C)ccc3C)CC1)c1cccn1-2	-6
O=C(c1ccoc1)N1C[C@H](Oc2ccccn2)[C@@H]2OCCC[C@@H]21	-56
COc1ccc2c3c(n(C)c2c1)[C@H](CO)N(C(=O)Cc1ccccc1)CC31CN(C)C1	-15
Cc1ncsc1CN1C[C@H]2CCCO[C@H]2[C@@H](N(C)C)C1	-53
C[C@@H]1CCCCO[C@@H](CN(C)C(=O)c2ccncc2)[C@@H](C)CN([C@H](C)CO)C(=O)c2cc(NS(=O)(=O)c3cccs3)ccc2O1	12
Cc1ccc(N2CCC3(CC2)C(=O)N(CCN(C)C)CCN3C)nn1	0
CCCCOc1ccc(CNC(=O)Cn2ncc3c(N4CCCCCC4)ncnc32)cc1	-99*
Cc1ccc(-c2nnc(-c3nc(NCc4ccccc4C)c4ccccc4n3)o2)cc1	-53
Cc1cc(C(=O)Nc2ccc3c(c2)C(=O)N(C)[C@H]2CC[C@@H](CC(=O)NCc4ccc(-c5ccccc5)cc4)O[C@H]2CO3)no1	-79*
Cc1nc2ncnn2c(C)c1CCC(=O)Nc1ccccc1CN1CCCCCC1	-1
O=C(c1cc(C2CC2)on1)N1CCC(c2cc(Cc3ccccc3)[nH]n2)CC1	8
OC(CCCN1CCC(O)(c2ccc(Cl)cc2)CC1)c1ccc(F)cc1 (stereo unspecified)	-55
Cc1ccc(-c2nc(C)c(CCNC(=O)C(=O)Nc3ccc4c(c3)OCO4)s2)cc1	-69
CC(C(=O)NC1CC2(CCCC2)Oc2ccccc21)c1n[nH]c(=O)c2ccccc12 (stereo unspecified)	50
